Data taken from publication PMC12864922, “TDP-43 directly inhibits mRNA accumulation in neurites through modulation of mRNA stability”.
In all, about 9,900 sequences were measured (“r (bound/input frequency ratio)”: median about 0.7, highest 2% from about 6.5 on). This is one part of a sample in which the highest values are shown more often than they occur.

B1: ENSMUSG00000028439.291|Fam219a|94:98 (ssRNA)
RNA: GGGAGUUCUACAGUCCGACGAUCGCUUCGAUAUCCGCAUGCUAGUGUCUCUCCUUCAGGCGCCCCACAUGCCAGCAUUUCCACCCUCUGGAUUCUCCUCACAUGUCACUCUCCAGGUGCCGGGGCCUAGAGUGGGCCACACAGAAGGAGGAGUGGGGCUGUUGGCUUAGGAAGGGAAGCGCCUCUCUGUACACCACAACCAGGAGCUGCCCACUCCCCACACCUCCAGCCCAGCUUACCUCCCCCUAGUACAGAGAUCCUAAUUAGAUAAGAAAAUGCCAAGGGAGGCAAGCCAGAGAAAGCACUCUUGCGGUCGCACUAGUGUGGAAUUCUCGGGUGUCAAGG
B2: ENSMUSG00000090935.679|Synj2bp (ssRNA)
RNA: GGGAGUUCUACAGUCCGACGAUCGCUUCGAUAUCCGCAUGCUAUGAACCUUGAGAUUCACCACUGUCAGGAGCUCUCUCUCUCUGCUUAGAAUCAUCCAGACAGCGGGCUGGUCAGCCCACAUUAAAUAAGAACAUGUGGGACUAGAAUUCAGUCAACAAUGACAUGUUUCAUCAGGUGGUUAAAAUGUACAGAUUCUGUUGGAAAUGUUCCAUGGUAUUUCAAUAGCCAGAAUGAAGAACUGGGCUAAGUCCAGAGCUCUGCUCUCUGAGCAUCUGCCCCAGAUACAGAGGCAGAGUAUGAACUCUUGCGGUCGCACUAGUGUGGAAUUCUCGGGUGUCAAGG
B3: ENSMUSG00000043670.52|Diras1|235:240 (ssRNA)
RNA: GGGAGUUCUACAGUCCGACGAUCGCUUCGAUAUCCGCAUGCUACACCAGCCUACAGUAAGGUUGGGCUCCAUCCCUGCCUCUUCACACCUCCAUAGCUUCAUCCUUUGCAGACCUCUCCCUCUAUAUCUCUUUGCUCCCCCACCCCCAUUCUAUCUGCACCCCACAACCACACACUGGAGGUUUGAUCCCUGUGGAUCUGAAAACAGGGACCUGGCUAAGGAACUGCUCAUCCCAGUCAGGCCCAGAGAGGUUACCUUGCCUCUCCAUCUCUGUCCCACACACCCCAGCCAUGCCCACUGUCCCUCUUGCGGUCGCACUAGUGUGGAAUUCUCGGGUGUCAAGG
B4: ENSMUSG00000029028.191|Lrrc47 (ssRNA)
RNA: GGGAGUUCUACAGUCCGACGAUCGCUUCGAUAUCCGCAUGCUACCCAUCUCUGUGCAUCCUGACUGCGCACAUCCCAUCUCCGCAUGUGUACGCAUCUGUACCAGCACACAGCUGCCAUCCCUCGAGCCACAGUGCCUGGUCCUAAGGACCCAGCAGCUGCACAGAGGACUUGGUGGCCCCGUGCCUUGCCAUCUGGCUGAGAAGAGAACCAGACCCUCAGCCUUCCCCCUCGACACCUUCUCGUUGGUGACCUCUGACCUUAAAGGACCAUUUCUACCUUCUGUAAAAGAACACCUGUUUGGCUCUUGCGGUCGCACUAGUGUGGAAUUCUCGGGUGUCAAGG
B5: ENSMUSG00000061578.1057|Ksr2 (ssRNA)
RNA: GGGAGUUCUACAGUCCGACGAUCGCUUCGAUAUCCGCAUGCUAUGUGAAAGUCUGAUGACUCAAAUCAAAGUUUGGUUUUUCUUUUCUACUACUCUGAAGGAAAAUCUCAGCUUGGCUAUUUCUUCAUGUUUUAAAAAUGUCUUGACUUCUCUCAGCAACCAACUUCAGGUGCCAGGAUAUGAGAUGCUAAGGUUCAGGGGUGGUGGAGGUGAUUCUAUCCAGUGGCCAGCAAUACCCAAAAGCAGCCAACCAUGAAAAUAGAGGUUUGUAAUGUACAGAAGGCUGGGGGAGCUUUCAGGGGUCUCUUGCGGUCGCACUAGUGUGGAAUUCUCGGGUGUCAAGG
B6: ENSMUSG00000043670.174|Diras1 (ssRNA)
RNA: GGGAGUUCUACAGUCCGACGAUCGCUUCGAUAUCCGCAUGCUACAGCAAAGUCCCUGUGUGCGGUGAUAGGACUAGUGGCUGCUGCCCUAGGGCUCUGACAGAAUCUGAGCCUCUUUGCUGGUCAUGUGUACUCUGGAGACUGUCCCCCAUGUCUGCCCUGAGUUACGGAGCCCCUGUGGUAUCUGCGAGACUGUCCAGGAGACUUGAGUGGCUCCUGGGCCUGUGUCCCACCCAGAUGAGGGUGACUUAGAAUUCUGUGUUUAUGUGCCUGUGUGUGUGGAUGGGUGUGUGUCUGUCUUGGGCUCUUGCGGUCGCACUAGUGUGGAAUUCUCGGGUGUCAAGG
B7: ENSMUSG00000029636.81|Wasf3|153:157 (ssRNA)
RNA: GGGAGUUCUACAGUCCGACGAUCGCUUCGAUAUCCGCAUGCUAUGAUGUCUUCCAACCAGUGGGUGAUACGUUUUCCUGUUUCUUCCCUUUGCAAAUUGAAUUCCAGGUAGAUAUGGUUGUAGAGGGGAAAGUUUAACAAAUCAGAAUGAAAUGUUUGUCUGUUUGCACACUGGGCCUGGUGGCCUCCAAGGAAAACACAACGAUCGUUUGCUUUCUCUAUCUUGGCGCUUGCAACCGAGAGCGGCCAUUUUUAUGAGGGGAGCCCUGUGGGUACUCAUGUGGAAAGUGCCCACUGACUUUGGCUCUUGCGGUCGCACUAGUGUGGAAUUCUCGGGUGUCAAGG
B8: ENSMUSG00000029028.64|Lrrc47 (ssRNA)
RNA: GGGAGUUCUACAGUCCGACGAUCGCUUCGAUAUCCGCAUGCUAUGGGUAUGCUGUAGAUGUCUGUGUAGGUGUGGAUAUGCUGUAGGUAUCUGGGUGUGCUGUAGGUGUCUGUGUGGGUGUGGGUGUGCUGUGGGUGUCUGUGUGGGUGUGCUGUAGGUGUCUGUAGGUGUGGGUAUGCUGCAGGUGUGGGUGUGCUGUAGAUCUCUAUAGGUGUGGGUGUGCUGUAGGGGUCUGUGUGGGUAUAGGUGUGGGUGUGCUGUAGAUUCUGUGUAACUGGUUCUUUGCUGUUUCUCUGGGUGUUUCUCUUGCGGUCGCACUAGUGUGGAAUUCUCGGGUGUCAAGG
B9: ENSMUSG00000058297.508|Spock2 (ssRNA)
RNA: GGGAGUUCUACAGUCCGACGAUCGCUUCGAUAUCCGCAUGCUAUAGCCUGGGAGUUCUGGCAGGAGGCAAAGUUGGUGAGAGUCCUGGGACAUCUUACCCCCAGUGUUCCACAGGAGUCGUGACCACGUGUGAUGGGUGGGCACAGGUCUGCCUUGCUCCAGCCCCCUCCCUUGGUUUCUGUUGGUACCCAUUUGGCUUUUAUCUGCUUUCUGCUUCACCACUAAGUGCGUAGGUGGGGUCUUUUGAUAUCGGCUCCCCAAAGCCCAAGCCCACAGCCCUAGGAGAGAACCAGGGGCCCAUCUCUCUUGCGGUCGCACUAGUGUGGAAUUCUCGGGUGUCAAGG

What follows are binders tested against TDP-43 (Homo sapiens, UniProt Q13148 1-414) (assay: RNA Bind-n-Seq with designed 260-mer pool; 25 mM Tris-HCl, 150 mM KCl, 3 mM MgCl2, BSA (printed 500 mg/mL), 20 units/mL SUPERase IN; pH not stated; 500 nM RNA pool, 1 h, 4 C; TDP-43 5, 50, 500 nM; high values mean tight binding). Conditions: protein: recombinant; tags: SBP (GST cleaved off with PreScission; pGEX-GST-SBP).
Chain of TDP-43 (Q13148 whole entry): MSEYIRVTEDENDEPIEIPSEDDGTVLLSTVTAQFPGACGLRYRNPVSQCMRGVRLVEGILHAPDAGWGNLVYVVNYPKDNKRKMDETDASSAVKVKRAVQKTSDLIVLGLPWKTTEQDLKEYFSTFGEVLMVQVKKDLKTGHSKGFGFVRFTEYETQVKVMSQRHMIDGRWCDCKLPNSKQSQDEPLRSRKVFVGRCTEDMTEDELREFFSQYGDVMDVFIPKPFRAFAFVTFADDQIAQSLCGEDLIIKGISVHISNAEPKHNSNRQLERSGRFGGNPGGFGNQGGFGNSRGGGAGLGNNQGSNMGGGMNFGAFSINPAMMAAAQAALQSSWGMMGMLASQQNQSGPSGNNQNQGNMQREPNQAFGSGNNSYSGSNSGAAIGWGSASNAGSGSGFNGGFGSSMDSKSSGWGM
Method in brief: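 Streptavidin beads captured recombinant SBP-tagged TDP-43 at 5, 50 or 500 nM, and the beads were incubated for 1 h at 4 °C with 500 nM of an in vitro-transcribed pool of 260-nt 3′ UTR oligos in 25 mM Tris-HCl, 150 mM KCl, 3 mM MgCl2, BSA and SUPERase IN. After washing, bound RNA was eluted with biotin, reverse transcribed, PCR-amplified and sequenced. Binding is reported as R, the mapped-read-normalized abundance of each oligo in the bound sample divided by its abundance in the input. Two independent protein batches served as duplicates.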
For B1, the binding signal was 0.63 R (bound/input frequency ratio).
With B2 the binding signal was 0.733 R (bound/input frequency ratio).
B3 was tested, and the binding signal was 2.23 R (bound/input frequency ratio).
For B4, the binding signal was 0.696 R (bound/input frequency ratio).
For B5, the binding signal was 0.83 R (bound/input frequency ratio).
With B6 the binding signal was 5.89 R (bound/input frequency ratio).
For B7, the binding signal was 5.11 R (bound/input frequency ratio).
In the case of B8, the binding signal is reported as 5.28 R (bound/input frequency ratio).
With B9 the binding signal was 0.768 R (bound/input frequency ratio).
